According to the supplement of paper PMC6763611:

Tested on: Plasmodium falciparum NF54
Experiment: growth inhibition relative to untreated control; higher = more inhibition
Conditions: 72 h
Procedure, shortened: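 P. falciparum NF54 ring stages (1% hematocrit, 1% parasitemia, 100 μL/well in 96-well half-area dark plates) were exposed for 72 h at 37 °C to single 5 μM or 1 μM doses of Pathogen Box compounds. The medium was minimal RPMI or minimal RPMI plus chorismate end-products (2.2 μM folate, 7.3 μM pABA, 7.3 μM pHBA, 111 μM tyrosine, 90 μM phenylalanine, tryptophan). Growth inhibition was read by SYBR Green, normalised to untreated controls, with uninfected erythrocytes as background.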

[1] = 1 µM, MM + chorismate end-products (CM screening medium)
[2] = 5 µM, MM + chorismate end-products (CM screening medium)

SMILES	growth inhibition [1] [%]	growth inhibition (1 µM, minimal medium (MM)) [%]	growth inhibition [2] [%]	growth inhibition (5 µM, minimal medium (MM)) [%]
NCCN(C(=O)c1ccc(Cl)cc1Cl)c1ccc(OCc2ccc(Cl)cc2)cc1	33.8	27.2	97.9	91.1
Cc1ccc(NC(=O)c2nc[nH]c2C(=O)Nc2nc3ccccc3[nH]2)c(C)c1	31	49.8	26.8	80.9
O=C(COc1cccc(F)c1)Nc1nc(-c2ccccn2)cs1	< 0	2.24	< 0	< 0
O=C(C1CCN(c2cc(-n3cccc3)ncn2)CC1)N1CCc2ccccc2C1	11.5	5.57	4.91	3.34
CC(=O)NCC1CN(c2ccc(-c3ccc(CNCc4cn[nH]n4)cc3)c(F)c2)C(=O)O1 (centres undefined)	4.9	< 0	34.6	< 0
c1cncc(NCc2ccc(-c3cc4ccncc4cc3OC3CCNCC3)s2)c1	98.6	98	> 100	84.2
Cc1nc2ccccn2c1C(=O)NCc1ccc(Cl)cc1	1.31	< 0	31	10.3
O=C(Nc1ccccc1)c1ccc(-c2cc3ccncc3cc2OC2CCNCC2)s1	98.5	> 100	96.1	94.6
c1ccc(Oc2ccc(-c3cc(CN4CCOCC4)[nH]n3)cc2)cc1	0.894	< 0	< 0	11.1
NS(=O)(=O)c1cccc(-c2ccc3ncc(N4CCOCC4)nc3c2)c1	47	71	> 100	88.7
c1coc(CNc2nc(N3CCCCC3)nc3ccccc23)c1	68.6	35.7	67.2	67.2
CCC(Sc1nc2ccccc2o1)C(=O)Nc1nccs1 (centres undefined)	66.4	33	60	3.39
c1ccc(C[C@@H]2CN(c3nccc(Oc4ccc(-n5ccnc5)cc4)n3)CCN2)cc1	98.3	97.5	95.3	95.3
Clc1ccc(Cl)c(CO[C@H]2CCCC[C@@H]2n2ccnc2)c1	< 0	< 0	67.1	9.72
O=C(NCc1cc(Cl)cc(Cl)c1)c1c(C(F)(F)F)nc2ccccn12	2.45	10.6	31.8	9.63
CCCn1c(CNc2ccccc2O)nc2ccccc21	11.5	22.8	12.5	< 0
CS(=O)(=O)N1CCC(Cn2nc(Cc3cccc4ccccc34)c3c(N)ncnc32)CC1	41.5	< 0	42.7	17.6
CCc1ccccc1-n1c(C)cn2c3c(=O)n(C(C(=O)OC)C(C)C)c(=O)n(C)c3nc12 (centres undefined)	72.6	83	84.3	87.9

SMILES	growth inhibition [1] [%]	growth inhibition (1 µM, minimal medium (MM)) [%]	growth inhibition [2] [%]	growth inhibition (5 µM, minimal medium (MM)) [%]
CN1CCN(c2nccc3nc(-c4ccc(F)c(F)c4)[nH]c23)CC1	58.8	66.9	> 100	91.1
Cc1ccc2c(c1C)NC(=O)C21NN=C(c2ccccc2)S1 (centres undefined)	95.4	89.4	98.3	89.8
COc1ccc2nc(C)cc(OCC(=O)Nc3ccccc3OC)c2c1	11.7	< 0	< 0	27.5
C[C@H]1COc2c(N3CCN(C)CC3)c(F)cc3c(=O)c(C(=O)O)cn1c23	17.1	< 0	5.29	15.8
CNC(=O)c1nn(C)c2c1C(C)(C)Cc1cnc(Nc3ccc(N4CCN(C)CC4)cc3)nc1-2	64.5	73.6	88	87.2
C[C@H](C(N)=O)N1CCCC[C@H]1c1ccc(OCc2cccc(F)c2)cc1	18.3	3.3	< 0	< 0
COc1ccc(-c2cnc3ccc(N4CCCC4)nn23)cc1OC	79.9	78	96.8	82.4
c1ccc(Oc2ccc(-c3cc(N4CCOCC4)[nH]n3)cc2)cc1	> 100	< 0	7.27	< 0
COc1cc(NC(C)CCCN)c2ncccc2c1 (centres undefined)	51.1	54.5	64.3	38
Cc1ccc(-c2cc(C(=O)Nc3cccnc3)c3cc(Br)ccc3n2)cc1	92.4	95.2	98.3	86.3
N#Cc1ccc(-c2ccc(OCC(N)=O)cc2)cc1	< 0	6.45	< 0	< 0
CC(=O)Nc1ccc(NC(=O)c2cc(-c3cc(Cl)ccc3O)n[nH]2)cc1	96.6	95.3	96.3	90.8
CC(C)(C)OC(=O)N1CCN(c2nccc(-c3ccc(-c4ccc(Cl)cc4)s3)n2)CC1	< 0	2.86	64.1	11.6
CN1CCN(c2cc(-c3ccc(F)cc3)nc(-c3ccncc3)n2)CC1	79.9	95.3	92.9	96.5
CCC(=O)Nc1ccccc1C(=O)Nc1ccccn1	< 0	< 0	< 0	< 0
CC(c1cc(Cl)cc(Cl)c1)N(C)c1ncc2c(N)nc(N)nc2n1 (centres undefined)	54.9	91.6	53	77.7
O=C(Nc1nnc(S)s1)c1cc(Br)ccc1Cl	31.8	9.59	< 0	< 0
CS(=O)(=O)c1cccc(-c2cnc3[nH]cc(-c4ccc(CCC(=O)O)cc4)c3c2)c1	79	70.7	> 100	86.2
